# Experimental data as given in PubChem BioAssay.
# Values joined by “and” are separate entries in the source; they are usually repeats but may differ in a detail not shown here. Equal values may be shown once. Results filed as inconclusive are left out. Active and inactive are the calls of the source. Cut-off read from the data, not from the text of the source, unless noted: active = inhibition above about 80%; inactive = the rest.
# Experiments:
# [1] = viability loss in pontine glioma line – cell-based, JHH-DIPG-1, MIPE4.0, CellTiter-Glo, qHTS, dose response (AID 1347062; cut-off not given, nearly all actives have AC50 up to about 27 µM); conditions: JHH-DIPG-1 viability, CellTiter-Glo ATP luminescence
# [2] = viability loss in pontine glioma line – cell-based, SU-DIPG-XXV, MIPE5.0, CellTiter-Glo, qHTS, dose response (AID 1347065; cut-off not given, nearly all actives have AC50 up to about 26 µM;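 note: cells exposed to compound for 48 hours before ATP readout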); conditions: CellTiter-Glo ATP luminescence
# [3] = JHH-DIPG-1 glioma cell viability, MIPE5.0 library, CellTiter-Glo luminescence, qHTS (AID 1347067; cut-off not given, nearly all actives have AC50 up to about 26 µM;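 note: cells exposed to compound for 48 hours before readout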); conditions: JHH-DIPG-1 glioma viability, CellTiter-Glo ATP luminescence
# [4] = rescue of PC12 cells from polyQ htt toxicity – LDH release (AID 1610); conditions: PC12 mutant huntingtin toxicity, final LDH at 4 uM, stronger effect = lower value
# [5] = tested on: Neuropilin-2 / VEGF-C interaction (human); experiment: small molecules blocking Neuropilin-2/VEGF-C interaction – biochemical, microplate binding format, z-score (AID 743281; call rule not given here); conditions: microplate NRP2/VEGF-C binding assay; stronger effect = lower value
# [6] = viability loss in pontine glioma line – cell-based, SU-DIPG-XIII, MIPE5.0, CellTiter-Glo, qHTS, dose response (AID 1347064; cut-off not given, nearly all actives have AC50 up to about 23 µM); conditions: CellTiter-Glo ATP luminescence
# [7] = compounds altering HSF1 focus formation in cells – imaging, Selleck Cancer Library (AID 1347162; in the data active = plate-normalised HSF1 focus index below about 0.46); conditions: human cells, HSF1 nuclear foci imaging, at 10 µM; SSMD: measured here: HSF1 foci SSMD mean; cell count: measured here: cell number; plate-normalised HSF1 focus index: stronger effect = lower value
# [8] = chitosan synthesis blockers in C. neoformans – flow cytometry, Cibacron Brilliant Red staining (AID 1347148; call rule not given here;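 note: compound exposure lasted three days at 37 degrees C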); conditions: Cryptococcus neoformans chitosan, stronger effect = lower value; at 10 µM unless noted
# [9] = growth inhibition, single agents and combos, LFS_MB_1R, cell-based, cisplatin or BGB combos, synergistic combos for chromothripsis tumors (AID 1671452); conditions: LFS_MB_1R medulloblastoma cells, stronger effect = higher value;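 note: cells exposed for 96 hours before readout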
# [10] = growth inhibition, single agents and combos, CRL2098, cell-based, BGB or cisplatin IC20 combos, synergistic combos for chromothripsis tumors (AID 1671454); conditions: CRL2098 osteosarcoma cells, drug combinations, stronger effect = higher value;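 note: cells exposed for 96 h before readout; 0% = vehicle DMSO and 100% = killing by high DMSO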
# [11] = growth inhibition, single agents and combos, HD-MB03, cell-based, BGB or cisplatin IC20 combos, synergistic combos for chromothripsis tumors (AID 1671455; in the data active = inhibition above about 83%;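 note: 0% = vehicle DMSO and 100% = high DMSO as cytotoxic control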); conditions: HD-MB03 medulloblastoma cells, stronger effect = higher value
# [12] = growth inhibition, single agents and combos, UWB1.289, cell-based, BGB or cisplatin combos, synergistic combos for chromothripsis tumors (AID 1671456); conditions: UWB1.289 ovarian carcinoma cells, stronger effect = higher value;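 note: cells exposed to compound for four days; 0% = vehicle DMSO and 100% = killing by high DMSO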
# [13] = growth inhibition, single agents and combos, LFS_MB_2R, cell-based, cisplatin combos, synergistic combos for chromothripsis tumors (AID 1671457); conditions: LFS_MB_2R medulloblastoma cells, stronger effect = higher value;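 note: cells exposed to compound for four days before readout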
# [14] = UWB1.289_BRCA1 ovarian cancer growth, cell-based, BGB or cisplatin combinations (AID 1671459); conditions: UWB1.289 BRCA1 ovarian carcinoma, drug combinations, stronger effect = higher value
# [15] = drug combination toxicity in non-malignant astrocytes – cell-based, BGB or cisplatin IC20 combos, cytotoxicity control for chromothriptic childhood tumor combination screen (AID 1671460); conditions: Human astrocytes, viability inhibition, drug combinations, at 0.5 µM, stronger effect = higher value;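 note: cells exposed to compounds for 96 hours before viability readout; 0% = vehicle and 100% = killing control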
# [16] = RCMB18 cell growth, single agent and combined, cisplatin and BGB IC40 combos (AID 1671462); conditions: RCMB18 medulloblastoma cells, stronger effect = higher value;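 note: cells exposed to compound for four days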
# [17] = CRL1545 cell growth, single agent and combined, cisplatin and BGB IC20 combos (AID 1671464); conditions: CRL1545 osteosarcoma cells, stronger effect = higher value;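 note: cells exposed to compound for 96 hours before readout; 0% = vehicle DMSO and 100% = high DMSO killing control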
# [18] = measured here: combination with BGB IC40, at 0.05 µM
# [19] = measured here: combination with cisplatin, at 0.5 µM
# [20] = measured here: combination with cisplatin, at 5 µM
# [21] = measured here: combination with BGB at IC20, at 0.5 µM
# [22] = measured here: combination with cisplatin at IC20, at 0.5 µM
# [23] = measured here: combo with BGB at IC20, at 0.5 µM
# [24] = measured here: combo with cisplatin at IC20, at 0.5 µM
# [25] = measured here: inhibition with BGB combination, at 0.05 µM
# [26] = measured here: inhibition with cisplatin combination, at 0.05 µM
# [27] = BGB combination, concentration series, at 5 µM
# [28] = cisplatin combination, concentration series, at 5 µM
# [29] = measured here: combo with BGB IC20
# [30] = measured here: combo with cisplatin IC20
# [31] = measured here: BGB IC40 combination, at 0.05 µM
# [32] = measured here: with BGB IC20 combination, at 0.5 µM
# [33] = measured here: with cisplatin IC20 combination, at 0.5 µM
compound,measurement,setting,value
C[C@@H]1CC[C@H]2[C@@H](C)C(=O)O[C@@H]3O[C@@]4(C)CC[C@@H]1[C@]32OO4,outcome,[1],inactive
same,outcome,[2],inactive
same,outcome,[3],inactive
CC[n+]1c(-c2ccccc2)c2cc(N)ccc2c2ccc(N)cc21,normalised LDH release,[4],0.673
CN1C(=O)CN=C(c2ccccc2)c2cc([N+](=O)[O-])ccc21,z-score,[5],-0.553 (inactive)
CNCC(O)c1ccc(O)cc1 (stereo unspecified),z-score,[5],-0.502 (inactive)
same,outcome,[1],inactive
same,outcome,[6],inactive
same,outcome,[2],inactive
same,outcome,[3],inactive
O=C(O)C(Cl)Cl,z-score,[5],0.208 (inactive)
COc1cc(N)c(Cl)cc1C(=O)NC1CN2CCC1CC2 (stereo unspecified),z-score,[5],-0.38 (inactive)
C[N+]1(CCC(C(N)=O)(c2ccccc2)c2ccccc2)CCCCC1,z-score,[5],-0.188 (inactive)
CN[C@@H]1C[C@@H](c2ccc(Cl)c(Cl)c2)c2ccccc21,z-score,[5],0.266 (inactive)
CCC(COC(=O)c1cc(OC)c(OC)c(OC)c1)(c1ccccc1)N(C)C (stereo unspecified),z-score,[5],-1.07 (inactive)
CC(C)c1cccc(C(C)C)c1O,outcome,[1],inactive
same,outcome,[6],inactive
same,outcome,[2],inactive
same,outcome,[3],inactive
C=C1C[C@@H]2[C@H](CC[C@]3(C)C(=O)CC[C@@H]23)[C@@]2(C)C=CC(=O)C=C12,outcome,[1],inactive
same,outcome,[6],inactive
same,outcome,[2],inactive
same,outcome,[3],inactive
same,SSMD,[7],1.72
same,cell count,[7],6870
same,plate-normalised HSF1 focus index,[7],1.09 (inactive)
N#Cc1nn(-c2c(Cl)cc(C(F)(F)F)cc2Cl)c(N)c1S(=O)C(F)(F)F (stereo unspecified),fold fluorescence,[8],4.35 [at 114.4 µM] (inactive)
C#CCN(C)[C@H](C)Cc1ccccc1,z-score,[5],-0.865 (inactive)
same,outcome,[1],inactive
same,outcome,[6],inactive
same,outcome,[2],inactive
same,outcome,[3],inactive
COc1ccc(C(=O)N2CCCC2=O)cc1,outcome,[1],inactive
same,outcome,[2],inactive
same,outcome,[3],inactive
CN1CCN(C(=O)O[C@H]2c3nccnc3C(=O)N2c2ccc(Cl)cn2)CC1,outcome,[1],inactive
NC(=O)OCCCc1ccccc1,z-score,[5],-0.636 (inactive)
CCN(CC)CCOC(=O)C(O)(c1ccccc1)c1ccccc1,z-score,[5],0.28 (inactive)
c1ccc2c(c1)Nc1ccccc1S2,z-score,[5],0.0903 (inactive)
NC1=NC(=O)C(c2ccccc2)O1 (stereo unspecified),z-score,[5],-1.08 (inactive)
COc1cccc([C@@]2(O)CCCC[C@@H]2CN(C)C)c1,z-score,[5],0.404 (inactive)
CN1C(=O)COc2c(C(=O)NC3CN4CCC3CC4)cc(Cl)cc21 (stereo unspecified),z-score,[5],0.29 (inactive)
same,outcome,[1],inactive
same,outcome,[6],inactive
same,outcome,[2],inactive
Nc1ccncc1,fold fluorescence,[8],3.69 [at 531.3 µM] (inactive)
NN=C(N)N,outcome,[6],inactive
same,outcome,[2],inactive
same,outcome,[3],inactive
O=P1(NCCCl)OCCCN1CCCl (stereo unspecified),outcome,[1],inactive
same,outcome,[6],inactive
same,outcome,[2],inactive
same,outcome,[3],inactive
same,inhibition,[9]; at 0.5 µM,-28.1% (inactive) and -35.8% (inactive)
same,inhibition,[9]; [18],3.69% and -53.3%
same,inhibition,[9]; [19],-0.682% and -78.4%
same,inhibition,[9]; [20],-35.6% and -67.8%
same,inhibition,[10]; at 0.5 µM,-54.7% (inactive) and -66.2% (inactive)
same,inhibition,[10]; [21],-36.5% and -70.3%
same,inhibition,[10]; [22],-76.6% and -81.7%
same,inhibition,[11]; at 0.5 µM,-1.59% (inactive) and -13.1% (inactive)
same,inhibition,[11]; [23],-0.444% and -33.2%
same,inhibition,[11]; [24],-1.58% and -14.4%
same,inhibition,[12]; at 0.5 µM,-7.68% (inactive) and -24.2% (inactive)
same,inhibition,[12]; [25],-37.9% and -17.6%
same,inhibition,[12]; [26],-13.2% and -26.4%
same,inhibition,[13]; at 0.5 µM,-24.9% (inactive) and -21% (inactive)
same,inhibition,[13]; [19],-18.4% and -33%
same,inhibition,[13]; [20],-20.4% and -22.6%
same,inhibition,[14]; [27],-15.7% and -7.29%
same,inhibition,[14]; at 0.5 µM,-18.2% (inactive) and -23.7% (inactive)
same,inhibition,[14]; [28],-10.3% and -29.5%
same,inhibition,[15],-8.49% (inactive) and 1.06% (inactive)
same,inhibition,[15]; [29],-4.33% and 4.18%
same,inhibition,[15]; [30],-7.61% and -5.83%
same,inhibition,[16]; at 0.5 µM,-14.3% (inactive) and -7.44% (inactive)
same,inhibition,"[16]; cisplatin combo, at 5 µM",-2.4% and -9.06%
same,inhibition,[16]; [31],-18.8% and -23%
same,inhibition,[16]; [19],-12.5% and 2.1%
same,inhibition,"[16]; single agent, at 5 µM",-33% and -28.9%
same,inhibition,[17]; at 0.5 µM,-45.1% (inactive) and -50.6% (inactive)
same,inhibition,[17]; [32],-3.77% and -48%
same,inhibition,[17]; [33],-65.8% and -54.4%
same,inhibition,"[17]; single agent, at 0.05 µM",-16.2% and -50%
same,inhibition,"[17]; single agent, at 5 µM",2.18% and -61%
CC1(C)C(C=C(Cl)Cl)C1C(=O)OC(C#N)c1cccc(Oc2ccccc2)c1 (stereo unspecified),fold fluorescence,[8],4.81 [at 120.1 µM] (inactive)
Oc1cccc2cccnc12,normalised LDH release,[4],1
Cn1c(CCCC(=O)O)nc2cc(N(CCCl)CCCl)ccc21,outcome,[6],inactive
same,outcome,[2],inactive
same,inhibition,[9]; at 0.5 µM,-36.7% (inactive)
same,inhibition,[9]; [18],-23.8%
same,inhibition,[9]; [19],-14.3%
same,inhibition,[9]; [20],-23.5%
same,inhibition,[10]; at 0.5 µM,-98.8% (inactive)
same,inhibition,[10]; [21],-103%
same,inhibition,[10]; [22],-129%
same,inhibition,[11]; at 0.5 µM,-13.4% (inactive)
same,inhibition,[11]; [23],-11.1%
same,inhibition,[11]; [24],-20.4%
same,inhibition,[12]; at 0.5 µM,-2.34% (inactive)
same,inhibition,[12]; [25],-13.2%
same,inhibition,[12]; [26],-10.4%
same,inhibition,[13]; at 0.5 µM,-14.6% (inactive)
same,inhibition,[13]; [19],-2.61%
same,inhibition,[13]; [20],-14.7%
same,inhibition,[14]; [27],-2.78%
same,inhibition,[14]; at 0.5 µM,-6.91% (inactive)
same,inhibition,[14]; [28],-6.97%
same,inhibition,[15],-9.57% (inactive)
same,inhibition,[15]; [29],-2.95%
same,inhibition,[15]; [30],-20%
same,inhibition,[16]; at 0.5 µM,-2.17% (inactive)
same,inhibition,"[16]; cisplatin combo, at 5 µM",-2.69%
same,inhibition,[16]; [31],14.5%
same,inhibition,[16]; [19],15.5%
same,inhibition,"[16]; single agent, at 5 µM",-39.8%
same,inhibition,[17]; at 0.5 µM,-50.3% (inactive)
same,inhibition,[17]; [32],-68.1%
same,inhibition,[17]; [33],-41.4%
same,inhibition,"[17]; single agent, at 0.05 µM",2.56%
same,inhibition,"[17]; single agent, at 5 µM",-15.4%
